Laboratory results: the supplement of paper PMC4962491
Where “and” joins values, the source holds several entries; their conditions need not be identical. Equal entries are not always repeated. ± gives the standard deviation of the averaged measurements. In all, about 1,600 compounds were measured (“mitochondrial oxygen consumption rate normalised to cell number, Z score over the library”: median about 0.065, lowest 2% from about -2.2 on). The sample as a whole holds a higher share of the lowest values than the screen did.

These compounds were tested on FaDu (assay: mitochondrial oxygen consumption rate normalised to cell number, Z score over the library; higher = higher oxygen consumption (negative = OCR reduction)). Details: treatment time 24 h; assay medium: 5 mM galactose, 5 mM pyruvate, 4 mM glutamine; 10 µM.
Method: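 Primary screen: FaDu cells were incubated 24 h with Pharmakon 1600 / TDI oncology set compounds at 2 or 10 uM. Mitochondrial-specific OCR (basal minus 2 uM antimycin A) was measured on a Seahorse XF96 in assay medium with 5 mM galactose, 5 mM pyruvate and 4 mM glutamine, then corrected for Hoechst cell number and expressed as a Z score […]. Compounds that cut cell number by >66% were excluded. Two repeats.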

Structure (SMILES)	mitochondrial oxygen consumption rate normalised
Oc1ccc2ccccc2c1 [beta-NAPHTHOL]	0.778 ± 0.095
C/C=C(/C)C(=O)O[C@H]1[C@H](OC(C)=O)[C@@]2(CO)C(CC1(C)C)C1=CCC3[C@@]4(C)CCC(O[C@@H]5O[C@H](C(=O)O)[C@@H](O[C@@H]6O[C@H](CO)[C@@H](O)[C@H](O)[C@H]6O)[C@H](O)[C@H]5O[C@@H]5O[C@H](CO)[C@@H](O)[C@H](O)[C@H]5O)[C@](C)(CO)C4CC[C@@]3(C)[C@]1(C)C[C@H]2O.C/C=C(\C)C(=O)O[C@H]1[C@H](OC(C)=O)[C@@]2(CO)C(CC1(C)C)C1=CCC3[C@@]4(C)CCC(O[C@@H]5O[C@H](C(=O)O)[C@@H](O[C@@H]6O[C@H](CO)[C@@H](O)[C@H](O)[C@H]6O)[C@H](O)[C@H]5O[C@@H]5O[C@H](CO)[C@@H](O)[C@H](O)[C@H]5O)[C@](C)(CO)C4CC[C@@]3(C)[C@]1(C)C[C@H]2O (some centres undefined)	0.3 ± 0.096
N=C(N)NC(=N)NCCc1ccccc1	-1.85 ± 0.1
N=C(NCCCCCCNC(=N)NC(=N)Nc1ccc(Cl)cc1)NC(=N)Nc1ccc(Cl)cc1	-3.36 ± 0.16
CC(C)NC(=N)NC(=N)Nc1ccc(Cl)cc1	-0.293 ± 0.099
CN(C)c1cnccn1	0.284 ± 0.5
CC[C@H]1OC(=O)C[C@@H](O)[C@H](C)[C@@H](O[C@@H]2O[C@H](C)[C@@H](O)[C@H](N(C)C)[C@H]2O)[C@@H](CCN2C[C@H](C)C[C@H](C)C2)C[C@@H](C)C(=O)/C=C/C(C)=C/[C@@H]1CO[C@@H]1O[C@H](C)[C@@H](O)[C@@H](OC)[C@H]1OC	0.2667 ± 0.0014
CCCNC(C)C(=O)Nc1ccccc1C (centres undefined)	-0.507 ± 1.1
CC(C)[C@H](N)C(=O)OCC(CO)OCn1cnc2c(=O)nc(N)[nH]c21 (some centres undefined)	1.37 ± 0.77
N#Cc1ccc2[nH]cc(CCCCN3CCN(c4ccc5oc(C(N)=O)cc5c4)CC3)c2c1	-0.383 ± 0.58
CCN(CC)C(=O)N1CCN(C)CC1	1.02 ± 0.63
CCOCCOc1ccccc1C(N)=O	1.14 ± 0.52
Cc1c2oc3c(C)ccc(C(=O)N[C@@H]4C(=O)N[C@H](C(C)C)C(=O)N5CCC[C@H]5C(=O)N(C)CC(=O)N(C)[C@@H](C(C)C)C(=O)O[C@@H]4C)c3nc-2c(C(=O)N[C@@H]2C(=O)N[C@H](C(C)C)C(=O)N3CCC[C@H]3C(=O)N(C)CC(=O)N(C)[C@@H](C(C)C)C(=O)O[C@@H]2C)c(N)c1=O	-4.48 ± 0.4
CO[C@H]1C[C@H](O[C@@H]2/C(C)=C/C[C@@H]3C[C@@H](C[C@]4(CC[C@H](C)[C@@H](C5CCCCC5)O4)O3)OC(=O)[C@@H]3C=C(C)/C(=N/O)[C@H]4OC/C(=C\C=C\[C@@H]2C)[C@]43O)O[C@@H](C)[C@@H]1O	0.0124 ± 0.37
CN(C)CCc1c[nH]c2ccc(C[C@H]3COC(=O)N3)cc12	0.529 ± 0.45
CCC(=O)O[C@H](CC(=O)O)C[N+](C)(C)C	-0.676 ± 0.16
C[C@]12CCC(=O)C=C1CC[C@@H]1[C@@H]2[C@@H](O)C[C@@]2(C)[C@H]1CC[C@]2(O)C(=O)COP(=O)(O)O	1.06 ± 0.71
NCCc1cc[nH]n1	-0.155 ± 0.3
CCCCCCOC(=O)NC(=N)c1ccc(NCc2nc3cc(C(=O)N(CCC(=O)OCC)c4ccccn4)ccc3n2C)cc1	0.662 ± 0.54
Cc1ncc(COP(=O)([O-])[O-])c(CN(CCN(CC(=O)O)Cc2c(COP(=O)([O-])O)cnc(C)c2O)CC(=O)O)c1O.[Mn].[Na+].[Na+].[Na+]	0.342 ± 0.21
CCCOc1ccc2[nH]c(NC(=O)OC)nc2c1	0.108 ± 0.53
CCCCC(=O)O[C@]1(C(=O)CO)[C@@H](C)C[C@H]2[C@@H]3CCC4=CC(=O)C=C[C@]4(C)[C@@]3(F)[C@@H](O)C[C@@]21C	-0.0902 ± 0.67
O=C1CN2Cc3c(ccc(Cl)c3Cl)N=C2N1	1.01 ± 0.66
C[C@]12CC[C@@H]3c4ccc(O)cc4CC[C@H]3[C@@H]1CC[C@@H]2O	-0.551 ± 0.072
C[C@]12CC[C@@H]3c4ccc(O)cc4C[C@@H](CCCCCCCCC[S+]([O-])CCCC(F)(F)C(F)(F)F)[C@H]3[C@@H]1CC[C@@H]2O (some centres undefined)	-2.25 ± 2.2
C[C@]12CC[C@@H]3c4ccc(O)cc4CC[C@H]3[C@@H]1C[C@@H](O)[C@@H]2O	-0.347 ± 0.41
N=C(N)NS(=O)(=O)c1ccc(N)cc1	-0.417 ± 0.81

Structure (SMILES)	mitochondrial oxygen consumption rate normalised
O=C[C@H](O)[C@@H](O)[C@H](O)CO	-0.552 ± 0.11
CC(C)(C)CC(C)(C)c1ccc(OCCOCC[N+](C)(C)Cc2ccccc2)cc1	-6.2 ± 0.063
Cc1cc(C(C)(C)CC(C)(C)C)ccc1OCCOCC[N+](C)(C)Cc1ccccc1	-5.95 ± 0.082
CO[C@H]1C[C@@H]2CC[C@@H](C)[C@@](O)(O2)C(=O)C(=O)N2CCCC[C@H]2C(=O)O[C@H]([C@H](C)C[C@@H]2CC[C@@H](OCCO)[C@H](OC)C2)CC(=O)[C@H](C)/C=C(\C)[C@@H](O)[C@@H](OC)C(=O)[C@H](C)C[C@H](C)/C=C/C=C/C=C/1C	-1.07 ± 0.18
C(=C\c1ccccc1)/CN1CCN(C(c2ccccc2)c2ccccc2)CC1	-0.167 ± 0.011
COc1ccc2cc(CCC(C)=O)ccc2c1	0.808 ± 0.11
O=C(Nc1ccccc1)c1ccccc1O	-0.209 ± 0.021
CC1CCCC(C)N1 (centres undefined)	-0.441 ± 0.17
O=C(CCCCCCCC(=O)NCCO)NCCO	-0.567 ± 0.53
Cn1nnnc1SCC1=C(C(=O)O)N2C(=O)[C@@H](NC(=O)[C@H](O)c3ccccc3)[C@H]2SC1	0.376 ± 0.31
COCCCOc1ccnc(C[S+]([O-])c2nc3ccccc3[nH]2)c1C (centres undefined)	0.0779 ± 0.21
CCN(CC)CCOC(=O)C(Cc1cccc2ccccc12)CC1CCCO1 (centres undefined)	-0.531 ± 1.6
O=C(O)c1cc(O)c2c(c1)[C@H]([C@H]1c3cc(C(=O)O)cc(O)c3C(=O)c3c(O[C@@H]4O[C@H](CO)[C@@H](O)[C@H](O)[C@H]4O)cccc31)c1cccc(O[C@@H]3O[C@H](CO)[C@@H](O)[C@H](O)[C@H]3O)c1C2=O	0.905 ± 0.018
COc1cccc2c1C(=O)c1c(O)c3c(c(O)c1C2=O)C[C@@](O)(C(=O)CO)C[C@@H]3O[C@H]1C[C@H](N)[C@@H](O)[C@H](C)O1	-2.82 ± 0.22
CCCCC(=O)OCC(=O)[C@]1(O)Cc2c(O)c3c(c(O)c2[C@@H](O[C@H]2C[C@H](NC(=O)C(F)(F)F)[C@H](O)[C@H](C)O2)C1)C(=O)c1c(OC)cccc1C3=O [valrubicin]	-0.0886 ± 0.77
Cn1nnnc1SCC1=C(C(=O)O)N2C(=O)[C@@H](NC(=O)[C@H](OC=O)c3ccccc3)[C@H]2SC1	0.0513 ± 0.34
CC(C)NCC(O)COc1cccc2ccccc12 (racemic)	-0.291 ± 0.42
CC[n+]1c(-c2ccccc2)c2cc(N)ccc2c2ccc(N)cc21	-2.32 ± 0.27
COc1cc(NS(C)(=O)=O)ccc1Nc1c2ccccc2nc2ccccc12	-2.77 ± 0.43
CS(=O)(=O)Nc1ccc([N+](=O)[O-])cc1Oc1ccccc1	0.196 ± 0.72
CC(=O)Oc1c(C)c(C)c2c(c1C)CCC(C)(CCCC(C)CCCC(C)CCCC(C)C)O2 (stereo not drawn) [alpha-TOCHOPHERYL ACETATE]	-0.281 ± 0.21
O=C1c2ccccc2C(=O)C1c1ccc(Cl)cc1	0.0788 ± 0.46
CC(O)C(=O)[O-].[Na+] (centres undefined)	1.11 ± 0.92
CC(=O)Nc1ccc(S(=O)(=O)Nc2ccc([N+](=O)[O-])cc2)cc1	1.45 ± 0.4
NCCCS(=O)(=O)O	-0.855 ± 0.32
C#CCC(Cc1cnc2nc(N)nc(N)c2n1)c1ccc(C(=O)N[C@@H](CCC(=O)O)C(=O)O)cc1 (some centres undefined) [Pralatrexate]	0.0598 ± 0.75
Nc1ccc(S(=O)(=O)O)cc1.Nc1ccc(S(=O)(=O)O)cc1.[Zn]	1.04 ± 0.43

Structure (SMILES)	mitochondrial oxygen consumption rate normalised
C[C@@H]1O[C@@H](OC[C@H]2O[C@@H](Oc3c(-c4ccc(OCCO)c(OCCO)c4)oc4cc(OCCO)cc(O)c4c3=O)[C@H](O)[C@@H](O)[C@@H]2O)[C@H](O)[C@H](O)[C@H]1O	-0.575 ± 0.55
CC(C)CCC[C@@H](C)[C@H]1CC[C@H]2[C@@H]3CC=C4C[C@@H](O)CC[C@]4(C)[C@H]3CC[C@]12C	-0.87 ± 0.089
O=C(c1cccnc1)N1CCOCC1	-0.217 ± 0.94
COc1cc(NS(=O)(=O)c2ccc(N)cc2)ncn1	0.47 ± 0.61
NCC(O)CC(=O)O (centres undefined)	-0.332 ± 0.83
CN1C(=O)CC(C)(c2ccccc2)C1=O (centres undefined)	-0.314 ± 0.74
CCCCCCCCCc1ccc(OCCOCCOCCOCCOCCOCCOCCOCCOCCO)cc1	-3.66 ± 0.45
CCCCOc1ccc(OCCCN2CCOCC2)cc1	-0.434 ± 0.23
CCCCOc1ccc(CC(=O)NO)cc1	-0.625 ± 0.84
CC(=O)Oc1ccccc1C(=O)O	0.27 ± 0.45
CC(=O)Nc1ncc([N+](=O)[O-])s1	0.857 ± 0.27
CC(=O)Oc1ccccc1C(=O)Nc1ncc([N+](=O)[O-])s1	-2.45 ± 0.1
CN(C)[C@@H]1C(O)=C(C(N)=O)C(=O)[C@@]2(O)C(O)=C3C(=O)c4c(O)cccc4[C@@](C)(O)[C@H]3[C@H](O)[C@@H]12	0.305 ± 0.067
Cn1c(=O)c2[nH]c(Br)nc2n(C)c1=O	0.142 ± 0.29
O=C(CCBr)N1CCN(C(=O)CCBr)CC1	1.32 ± 1.1
O=C(CCBr)N1CCN(C(=O)CCBr)CC1 [Pipobroman]	-0.527 ± 1.4
CCC1(C)OC(=O)N(C)C1=O (centres undefined)	0.0479 ± 0.05
CN1C(C(=O)Nc2ccccn2)=C(O)c2sc(Cl)cc2S1(=O)=O	-0.183 ± 0.66
O=[N+]([O-])c1ccc(O)c2ncccc12	-2.21 ± 0.14
Oc1ccc(Cl)c2cccnc12	0.469 ± 0.61
Oc1c(I)cc(I)c2cccnc12	0.968 ± 0.98
CCCCCCCC/C=C\CCCCCCCC(=O)O.NCCO	-0.00915 ± 0.76
CC[C@H]1OC(=O)[C@H](C)[C@@H](O[C@H]2C[C@@](C)(OC)[C@@H](O)[C@H](C)O2)[C@H](C)[C@@H](O[C@@H]2O[C@H](C)C[C@H](N(C)C)[C@H]2O)[C@](C)(O)C[C@@H](C)[C@@H]2N[C@@H](COCCOC)O[C@H]([C@H]2C)[C@]1(C)O	-0.149 ± 0.29
CCc1c2c(nc3ccc(OC(=O)N4CCC(N5CCCCC5)CC4)cc13)-c1cc3c(c(=O)n1C2)COC(=O)[C@]3(O)CC	-1.11 and -2.18
CC[C@@]1(O)C(=O)OCc2c1cc1n(c2=O)Cc2cc3c(CN(C)C)c(O)ccc3nc2-1	-4.46 ± 0.19
